In PubChem BioAssay AID1159580 (chemical genetic matrix, 2015):
In all, about 5,500 compounds went through this assay and about 2,000 (36%) were called active. Roughly 18% stayed inconclusive and do not appear here. Rule as the data show it: active = normalized growth mostly below about 0.91 (no sharp cut-off); inconclusive = no clear call, values can overlap the other calls; inactive = mostly above about 0.92. This is one part of the list.

Assay: chemical genetic growth profiling, strain panel (AID 1159580);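 also: tested at 20 µM; growth read once vehicle control cultures reached saturation at 30 °C; 1 = growth at the plate median or of vehicle wells; lower values mean less growth of the strain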
Settings: growth OD

Measured: normalized growth

C=C1C2CC[C@@]3(C)[C@H](c4ccoc4)OC(=O)C[C@]13O[C@H]1CC(O)C(C)(C)C(CC(=O)OC)[C@@]21C (stereo not given in full)
inactive: S. cerevisiae deletion strains, locus YJL187C, strain SWE1, hits give low values 0.971 | S. cerevisiae deletion strains, locus YJR043C, strain POL32, hits give low values 1.01 | S. cerevisiae deletion strains, locus YJR066W, strain TOR1, hits give low values 0.922 | S. cerevisiae deletion strains, locus YKL009W, strain mrt4, hits give low values 1 | S. cerevisiae deletion strains, locus YKL068W, hits give low values 1.01 | S. cerevisiae deletion strains, locus YKL085W, strain MDH1 (second series), hits give low values 0.999 | S. cerevisiae deletion strains, locus YKL085W, strain MDH1, hits give low values 0.999 | S. cerevisiae deletion strains, locus YKL160W, strain elf1, hits give low values 0.984 | S. cerevisiae deletion strains, locus YKL190W, strain CNB1, hits give low values 0.987 | S. cerevisiae deletion strains, locus YKR001C, strain vps1, hits give low values 0.999 | S. cerevisiae deletion strains, locus YKR026C, strain gcn3, hits give low values 0.985 | S. cerevisiae deletion strains, locus YKR091W, strain srl3, hits give low values 0.965 | S. cerevisiae deletion strains, locus YLL001W, strain dnm1, hits give low values 0.989 | S. cerevisiae deletion strains, locus YLL026W, hits give low values 0.974 | S. cerevisiae deletion strains, locus YLL041C, strain sdh2, hits give low values 0.971 | S. cerevisiae deletion strains, locus YLR027C, strain aat2, hits give low values 0.99 | S. cerevisiae deletion strains, locus YLR039C, strain RIC1, hits give low values 0.963 | S. cerevisiae deletion strains, locus YLR058C, strain SHM2, hits give low values 1 | S. cerevisiae deletion strains, locus YLR102C, strain apc9, hits give low values 1.01 | S. cerevisiae deletion strains, locus YLR113W, strain HOG1, hits give low values 0.996 | S. cerevisiae deletion strains, locus YLR221C, strain rsa3, hits give low values 0.981 | S. cerevisiae deletion strains, locus YLR258W, strain gsy2, hits give low values 0.977 | S. cerevisiae deletion strains, locus YLR262C, strain YPT6 (second series), hits give low values 0.925 | S. cerevisiae deletion strains, locus YLR268W, strain sec22, hits give low values 1.01 | S. cerevisiae deletion strains, locus YLR320W, strain mms22, hits give low values 0.97 | S. cerevisiae deletion strains, locus YLR342W, strain FKS1 (second series), hits give low values 1.02 | S. cerevisiae deletion strains, locus YLR342W, strain FKS1, hits give low values 0.971 | S. cerevisiae deletion strains, locus YLR357W, strain rsc2, hits give low values 0.998 | S. cerevisiae deletion strains, locus YLR370C, strain arc18, hits give low values 0.981 | S. cerevisiae deletion strains, locus YLR371W, strain rom2, hits give low values 1.02 | S. cerevisiae deletion strains, locus YLR384C, strain iki3, hits give low values 0.964 | S. cerevisiae deletion strains, locus YLR418C, strain cdc73, hits give low values 0.998 | S. cerevisiae deletion strains, locus YML016C, strain PPZ1, hits give low values 1.01 | S. cerevisiae deletion strains, locus YML032C, strain rad52, hits give low values 1.03 | S. cerevisiae deletion strains, locus YML120C, strain ndi1, hits give low values 0.99 | S. cerevisiae deletion strains, locus YML124C, strain tub3, hits give low values 1.01 | S. cerevisiae deletion strains, locus YMR058W, strain fet3, hits give low values 0.97 | S. cerevisiae deletion strains, locus YMR078C, strain ctf18, hits give low values 1.01 | S. cerevisiae deletion strains, locus YMR125W, strain sto1, hits give low values 0.972 | S. cerevisiae deletion strains, locus YMR129W, hits give low values 0.989 | S. cerevisiae deletion strains, locus YMR205C, strain PFK2, hits give low values 0.962 | S. cerevisiae deletion strains, locus YMR223W, strain ubp8, hits give low values 1.01 | S. cerevisiae deletion strains, locus YMR231W, strain pep5, hits give low values 0.971 | S. cerevisiae deletion strains, locus YMR307W, strain GAS1, hits give low values 1.06 | S. cerevisiae deletion strains, locus YNL067W, strain RPL9B, hits give low values 1.01 | S. cerevisiae deletion strains, locus YNL071W, strain lat1, hits give low values 0.974 | S. cerevisiae deletion strains, locus YNL183C, strain NPR1, hits give low values 0.974 | S. cerevisiae deletion strains, locus YNL209W, strain ssb2, hits give low values 0.979 | S. cerevisiae deletion strains, locus YNL233W, strain BNI4, hits give low values 0.972 | S. cerevisiae deletion strains, locus YNL248C, strain rpa49, hits give low values 0.971 | S. cerevisiae deletion strains, locus YNL250W, strain rad50, hits give low values 1.02 | S. cerevisiae deletion strains, locus YNL271C, strain bni1, hits give low values 1.01 | S. cerevisiae deletion strains, locus YNL298W, strain CLA4, hits give low values 1.01 | S. cerevisiae deletion strains, locus YNL307C, strain MCK1, hits give low values 1.01 | S. cerevisiae deletion strains, locus YNL322C, strain KRE1 (second series), hits give low values 0.985 | S. cerevisiae deletion strains, locus YNR049C, strain mso1, hits give low values 0.969 | S. cerevisiae deletion strains, locus YNR052C, strain pop2, hits give low values 1.02 | S. cerevisiae deletion strains, locus YOL012C, strain htz1 1.88 | S. cerevisiae deletion strains, locus YOL147C, strain pex11, hits give low values 1.02 | S. cerevisiae deletion strains, locus YOR001W, strain rrp6, hits give low values 0.969 | S. cerevisiae deletion strains, locus YOR061W, strain CKA2, hits give low values 1 | S. cerevisiae deletion strains, locus YOR069W, strain VPS5, hits give low values 1.01 | S. cerevisiae deletion strains, locus YOR070C, strain gyp1, hits give low values 0.978 | S. cerevisiae deletion strains, locus YOR080W, strain dia2, hits give low values 0.979 | S. cerevisiae deletion strains, locus YOR083W, strain WHI5, hits give low values 0.981 | S. cerevisiae deletion strains, locus YOR106W, strain vam3, hits give low values 0.955 | S. cerevisiae deletion strains, locus YOR136W, strain idh2, hits give low values 1.02 | S. cerevisiae deletion strains, locus YOR144C, strain elg1, hits give low values 1.03 | S. cerevisiae deletion strains, locus YOR184W, strain ser1, hits give low values 1.01 | S. cerevisiae deletion strains, locus YOR231W, strain MKK1, hits give low values 0.991 | S. cerevisiae deletion strains, locus YOR265W, strain rbl2, hits give low values 0.986 | S. cerevisiae deletion strains, locus YOR270C, strain vph1, hits give low values 0.878 | S. cerevisiae deletion strains, locus YOR290C, strain snf2, hits give low values 0.987 | S. cerevisiae deletion strains, locus YOR316C, strain cot1, hits give low values 1.01 | S. cerevisiae deletion strains, locus YPL051W, strain arl3, hits give low values 0.975 | S. cerevisiae deletion strains, locus YPL078C, strain atp4, hits give low values 0.981 | S. cerevisiae deletion strains, locus YPL106C, strain sse1, hits give low values 0.973 | S. cerevisiae deletion strains, locus YPL240C, strain hsp82, hits give low values 0.98 | S. cerevisiae deletion strains, locus YPL256C, strain CLN2, hits give low values 0.939 | S. cerevisiae deletion strains, locus YPR119W, strain clb2, hits give low values 1.02 | S. cerevisiae deletion strains, locus YPR141C, strain kar3, hits give low values 1.02 | S. cerevisiae deletion strains, locus YPR163C, strain tif3, hits give low values 1.02 | S. cerevisiae deletion strains, locus YPR167C, strain met16, hits give low values 1.01 | S. cerevisiae deletion strains, strain wtn01, hits give low values 1.01 | S. cerevisiae strains, strain wild type, hits give low values 0.998
